Laboratory results from PubChem BioAssay AID624417 (National Center for Advancing Translational Sciences (NCATS), 2012).
Hit rate of the full screen: of about 410,000 compounds, about 6,400 (1.6%) were called active. About 20% were inconclusive and are not listed. The full list was thinned out, with actives kept by preference. Values without a mark were called inactive. Calls come from the whole dose curve; as a rule, active = well fitted inhibition curve with a large enough effect; inconclusive = small, poorly fitted or top-dose-only effect; inactive = no such curve, though single readings can be large or run the other way.
% is set by controls: 0 for no effect and ±100 for the full control effect; potency is the fitted concentration of half-maximal effect.
Note: nearly all actives have a fitted effect of over 55% in size.

Each compound was assayed against Glucagon-like peptide 1 receptor (Homo sapiens) (UniProt P43220) (assay: qHTS of GLP-1 Receptor Inverse Agonists (Inhibition Mode)). Conditions: HEK293 GLP-1R CRE-luciferase, luminescence, 24 h, GLP-1R form is constitutively active; series mostly up to 38.3 µM; activity change, negative = inhibition: at the top concentration.
Glucagon-like peptide 1 receptor (Homo sapiens), sequence (P43220 whole entry, looked up): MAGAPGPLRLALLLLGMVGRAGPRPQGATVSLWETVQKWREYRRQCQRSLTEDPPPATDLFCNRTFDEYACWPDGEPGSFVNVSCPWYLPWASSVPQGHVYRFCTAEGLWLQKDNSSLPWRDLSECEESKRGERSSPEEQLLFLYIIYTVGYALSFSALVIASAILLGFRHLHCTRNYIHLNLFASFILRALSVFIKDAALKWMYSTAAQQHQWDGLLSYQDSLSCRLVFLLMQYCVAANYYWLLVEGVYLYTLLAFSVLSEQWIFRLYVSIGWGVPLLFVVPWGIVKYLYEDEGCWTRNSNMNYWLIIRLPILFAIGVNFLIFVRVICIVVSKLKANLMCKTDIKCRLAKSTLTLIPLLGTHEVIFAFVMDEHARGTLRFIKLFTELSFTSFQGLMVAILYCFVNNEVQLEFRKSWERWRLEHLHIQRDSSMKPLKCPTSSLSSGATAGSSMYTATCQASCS
Method in brief: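 qHTS in 1536-well format: reporter HEK293 cells expressing constitutive GLP-1R activity in DMEM + 10% Nu serum, 24 hr with compounds at 37 deg C, luminescence read after 12 min with detection reagent.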
For `Cc1cccc(NS(=O)(=O)c2ccc(C)c(C(=O)NCc3cccnc3)c2)c1`, the “activity change, negative = inhibition” value was -16.4%.
In the case of `CCN(CC)C(=O)C(C)N1c2cccc3cccc(c23)S1(=O)=O` (centres undefined), the “activity change, negative = inhibition” value was -23.4%.
`COC(=O)C[C@H]1C[C@@H]2c3cc(N(C)C)ccc3O[C@@H]2[C@H](CO)O1` was tested, and the “activity change, negative = inhibition” value was 21.2%.
`CCCCNC(=O)c1nc(C2CCN(S(=O)(=O)c3ccc(F)c(F)c3)CC2)oc1-c1cccc(C(F)(F)F)c1` was tested, and the “activity change, negative = inhibition” value was 28.4%.
In the case of `CCCS(=O)(=O)NC(=O)C1(C)CCCN(C(=O)c2cc(C)on2)C1` (centres undefined), the “activity change, negative = inhibition” value was 8.84%.
`O=C(Nc1nnc(-c2ccc(F)cc2)s1)c1c(F)cccc1Cl` was tested, and the “activity change, negative = inhibition” value was -21.4%.
For `COc1ccc(C(=O)ON=C2c3ccccc3-c3ccccc32)cc1OC`, the “activity change, negative = inhibition” value was 21.9%.
For `CCOc1ccc(-c2noc(CCC(=O)NC3CCCC3)n2)cc1OC`, the “activity change, negative = inhibition” value was 2.22%.
With `CCCCN(Cc1ccccc1)C(=O)C1CCN(Cc2sccc2C)CC1` the Potency was 7.08 µM (active).
With `CC1=C(C(=O)N2CCOCC2)CC(CC(=O)NCC2CCCCC2)C(=O)N1Cc1ccc(F)cc1` (centres undefined) the “activity change, negative = inhibition” value was 3.52%.
In the case of `CCN(CCN(C)C)C(=O)c1ccc2nc(C)c(N(C)C(=O)CCc3ccccc3)n2c1`, the “activity change, negative = inhibition” value was 12.2%.
With `O=C(C1CCN(S(=O)(=O)c2ccc(Br)s2)CC1)N1CCN(C2CCCCC2)CC1` the Potency was 10 µM (active).
In the case of `CN(c1ccccc1)S(=O)(=O)c1cccc(C(=O)NNC(=O)c2ccncc2)c1`, the “activity change, negative = inhibition” value was 4.37%.
In the case of `CCN(CC)P(=O)(Nc1ccc(SC(F)F)cc1)c1ccc(N(C)C)cc1NC(=O)c1ccco1` (centres undefined), the Potency was 2.51 µM (active).
With `Cn1nc(-c2ccccc2)c(CSc2cccc(Cl)c2)c1Cl` the Potency was 10 µM (active).
For `CCC1=Nc2cc(C(=O)NCC(C)c3ccccc3)ccc2Sc2ccc(C)cc21` (centres undefined), the Potency was 5.01 µM (active).
In the case of `Cn1nccc1C(=O)NC1CCCc2c1cnn2-c1ccc(F)cc1F` (centres undefined), the “activity change, negative = inhibition” value was 10%.
In the case of `CCc1ccccc1NC(=O)/C(=C/c1ccccc1)c1ccccc1`, the Potency was 11.2 µM (active).
With `CCn1c(SCC(=O)N2CCCC2=O)nc2ccccc21` the “activity change, negative = inhibition” value was -4.71%.
In the case of `Cc1ccc(Cl)cc1NC(=O)COC(=O)CC(C)(C)C`, the “activity change, negative = inhibition” value was -22%.
With `CCN(CC)CCN(C)C(c1ccnc2ccccc12)c1nnnn1-c1ccc2c(c1)OCCO2` (centres undefined) the “activity change, negative = inhibition” value was 6.96%.
In the case of `COCCOCCn1cnc2ccccc21`, the “activity change, negative = inhibition” value was 6.82%.
With `O=C(N/N=C/c1ccc(OCc2ccccc2)cc1)c1ccc(O)cc1` the Potency was 2.82 µM (active).
In the case of `CCOC(=O)N1CCN(C(=O)c2ccc(S(=O)(=O)Nc3cccc(C(F)(F)F)c3)cc2)CC1`, the “activity change, negative = inhibition” value was -8.41%.
`O=C(O)C1CCCN1c1nc(Cl)ccc1[N+](=O)[O-]` (centres undefined) was tested, and the “activity change, negative = inhibition” value was -3.65%.
For `COc1cccc(CC(=O)Nc2ccc(-c3csc(C)n3)cc2)c1`, the “activity change, negative = inhibition” value was -12.6%.
`COC(=O)N/N=C/c1c[n+]([O-])c2ccccc2[n+]1[O-]` was tested, and the “activity change, negative = inhibition” value was 8.56%.
In the case of `O=C1NC[C@H](CCCCN2C[C@H](Cc3ccc(O)cc3)N(CC3CCCCC3)C(=O)C2=O)N(CCc2ccccc2)C1=O`, the “activity change, negative = inhibition” value was 17.3%.
`CC(C)c1ccc(CC(=O)N2CCC2(C)C(=O)NS(=O)(=O)c2ccc(C(C)(C)C)cc2)cc1` (centres undefined) was tested, and the “activity change, negative = inhibition” value was -23.7%.
In the case of `COc1cc(C(O)c2nc(-c3cnn(C)c3)cs2)ccc1F` (centres undefined), the “activity change, negative = inhibition” value was -19.5%.
In the case of `COc1ccccc1N(C)S(=O)(=O)c1ccc(C(=O)N2CCC(C(N)=O)CC2)cc1`, the “activity change, negative = inhibition” value was 0.999%.
For `Cc1cc(C)n2c(Nc3c(C)cccc3C)c(CCc3ccccc3)nc2n1`, the “activity change, negative = inhibition” value was -31.1%.
In the case of `OC[C@@H]1CN(Cc2ccc3c(c2)OCO3)C[C@H](n2cnc3c(NCc4ccco4)ncnc32)O1`, the “activity change, negative = inhibition” value was -8.25%.
In the case of `NCCCCC(C(=O)O)N(C(=O)OCc1ccccc1)C(=O)OCc1ccccc1` (centres undefined), the “activity change, negative = inhibition” value was 28.4%.
In the case of `O=C(C(=O)N1CCC(c2ccccc2)CC1)c1ccccc1`, the “activity change, negative = inhibition” value was 16%.
With `COc1ccccc1N1CCN(Cc2ccc(OC)c3ccccc23)CC1` the “activity change, negative = inhibition” value was 0.582%.
With `COc1ccc(S(=O)(=O)N2CCN(CC(=O)N3CCNC3=O)CC2)cc1OC` the “activity change, negative = inhibition” value was 66.6%.
`Cc1cccc(NC(=S)NCCc2ccc(Cl)cc2)c1C` was tested, and the Potency was 5.62 µM (active).
In the case of `CC1=C(C(=O)N2CCOCC2)CC(CC(=O)NCCCN(C)C)C(=O)N1Cc1ccc(C(C)(C)C)cc1` (centres undefined), the “activity change, negative = inhibition” value was 23%.
For `CCOC1=C2CN(S(=O)(=O)c3ccc(C)cc3)[C@H](c3cccs3)C[C@H]2[C@H]2C(=O)N(c3ccccc3)C(=O)[C@H]2C1`, the “activity change, negative = inhibition” value was 19.3%.
For `CCCc1c(C(=O)O)cnn1-c1ccc(Cl)cc1`, the “activity change, negative = inhibition” value was 6.36%.
`COc1cc(CNc2ncnc3c2ncn3[C@H]2CN(Cc3cccs3)C[C@@H](CO)O2)cc(OC)c1OC` was tested, and the “activity change, negative = inhibition” value was 12.8%.
For `CC1(C)CC(=O)C=C(c2ccccc2CO)C1=O`, the “activity change, negative = inhibition” value was 7.06%.
For `CCc1ccccc1NC(=O)c1cnn(-c2ccc(F)cc2)c1C1CCNCC1`, the “activity change, negative = inhibition” value was -22.5%.
`CSc1ncnc2c1ncn2CCCNCC1CCCCC1` was tested, and the “activity change, negative = inhibition” value was 8.69%.
`Cc1ccc(OCC(=O)Nc2ccc(N3CCN(C(=O)c4ccco4)CC3)cc2)c(C)c1` was tested, and the Potency was 7.94 µM (active).
With `Cc1ccc(C)c(NC(=S)NNC(=S)Nc2ccc(C(C)C)cc2)c1` the Potency was 3.55 µM (active).
`COC(=O)C[C@@H]1C=C[C@@H](NC(=O)c2cccnc2)[C@@H](CO)O1` was tested, and the “activity change, negative = inhibition” value was -5.33%.
In the case of `O=C(OCc1cn([C@@H]2C[C@H](c3ccc(Cl)cc3)N(Cc3cccs3)C[C@H]2O)nn1)c1ccccc1`, the “activity change, negative = inhibition” value was 18%.
